Experimental data reported in PubChem BioAssay AID651780 (The Scripps Research Institute Molecular Screening Center, 2012).
Out of some 2,400 compounds screened, about 1,800 (75%) were called active. Cut-off read from the data, not from the text of the source: active = inhibition above about 22%; inactive = the rest. The set was probably picked from earlier hits. These entries were drawn from the full list.

Assay: nonselective antagonists in TAAR1 counter-screen cells, counter-screen for hTAAR1 antagonist project, cell-based, fluorescence, calcium (AID 651780);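 note: CHO-Ga16 host cells stimulated with ATP at an EC80 level; 0% = agonist EC80 plus vehicle and 100% = vehicle without agonist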
Conditions: counterscreen cell line, antagonist mode, at 3 µM, hits give high values

| Compound | inhibition |
| --- | --- |
| COC(=O)C1=C(c2ccccc2OCc2ccccc2)C[C@@H]2CC[C@H]1N2C(=O)NCc1ccc(OC)cc1 | 22.2% (active) |
| COC(=O)C1=C(c2ccc(F)cc2OCc2ccccc2)C[C@@H]2CC[C@H]1N2C(=O)NCc1ccc(OC)c(OC)c1 | 24.8% (active) |
| O=C1C2(Cl)C3(Cl)C4(Cl)C(Cl)(Cl)C5(Cl)C3(Cl)C1(Cl)C5(Cl)C24Cl (stereo not drawn) | 24.9% (active) |
